Ins promoter up = MIN6 insulin promoter up-regulation. MIN6 insulin promoter-GFP reporter, high-content imaging; active compounds read high. z-score at 5 µM. actives 0.3% (n = 190,000);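 active means z-score above 3 at 5 µM with at least 500 cells counted in the well; inconclusive means wells under 500 cells, flagged as cytotoxic or low count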
ROMK mod = modulates human ROMK potassium channel activity; B-score at 10 µM; actives 2% (n = 130,000); Tet-inducible ROMK, thallium flux fluorescence; actives lie on both sides; P48048;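 active means signal ratio slope over the read window, or its plate-corrected B-score, at least 3 SD from the plate mean, either direction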;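 further: B-score of the F/F0 ratio slope over 7 to 12 s after thallium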
L major viab = inhibitors of Leishmania major promastigote growth; Leishmania major promastigotes, resazurin fluorescence viability; inhibition, % at 10 µM; actives 9% (n = 200,000); AID 1063; in the data active means inhibition above about 50%;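 further: promastigotes grown with compound for 44 hours at 28 °C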
WT yeast gro inh = growth inhibition of WT yeast, mitochondrial fusion screen | actives 2.1% (n = 190,000) | inhibition, % at 10 µM | mitochondrial fusion phenotypic screen, WT strain; in the data active means inhibition above about 58%; tested in S. cerevisiae
Cl transport mod = modulates chloride dependent transport by human KCC2. actives 2.2% (n = 190,000). KCC2 cells, thallium flux FluoZin-2 fluorescence. Q9H2X9. B-score of Tl+ flux slope (higher = more flux/activation; lower = inhibition) at 10 µM;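 active means thallium flux slope and its plate-corrected score both differing from the plate sample mean at a set confidence after two filtering rounds, in either direction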;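 further: slope of fluorescence scaled to starting intensity during 10 to 20 s after thallium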
Insulin prom inh = TRM-6 insulin promoter activity inhibition; AID 1273; inhibition, % at 2 µM; TRM-6 cells (human fetal islet line), insulin promoter-eGFP reporter, imaging; reporter expression induced with tamoxifen; actives 0.9% (n = 130,000);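 active means inhibition above the mean plus 3 SD, with well images judged a real hit on visual review, cut at about 60% in these data, passing the limit was not always enough; inconclusive means inhibition over the cutoff but images rejected on review; inactive means inhibition not above the cutoff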
ROMK hit retest = human ROMK channel modulation, retest confirmation | shares compounds with ROMK mod | ROMK thallium flux, fluorescence ratio; active compounds read low | normalized thallium flux (F/F0 slope) at 10 µM | actives 54% (n = 3,000) | AID 1917;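 active means Flux at 10 µM at least 3 SD below or above vehicle control mean in one or both replicates; inconclusive means no clear call, values can overlap the other calls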
* marks the source's active call; other numbers are inactive results; u = inconclusive; x = no result given. Only some compounds are listed: those with a hit (about 12% of all), similar ones and a draw of the others.

SMILES	Ins promoter up	ROMK mod	L major viab	WT yeast gro inh	Cl transport mod	Insulin prom inh	ROMK hit retest
Cc1ccccc1OCC(O)Cn1c(=N)n(Cc2ccccc2)c2ccccc21 (stereo not given)	u	-4.6*	x	x	1.4	x	0.05*
CC12CCC(C(=O)N3CCCc4ccccc43)(OC1=O)C2(C)C (stereo not given)	0.58	0.46	4	-9	-0.72	26	x
CCOCCCNC(=O)/C(C#N)=C/c1ccc(C(=O)OC)cc1	-0.06	-2.2*	58*	-2	0.84	x	0.045*
CCN1CCc2c(C#N)c(N3CCCCC3)nc(NCc3ccccc3)c2C1	-1.1	-2.6*	43	46	0.66	-11	0.066*
CCOC(=O)c1cc(-c2ccc(/C=N\n3cnnc3)o2)ccc1Cl	-0.14	x	7	24	-0.2	30	0.066*
O=C(Nc1ccccc1-c1nc2ccccc2o1)c1ccc2c(c1)OCCO2	x	x	-2	x	0.31	-25	x
O=[N+]([O-])c1cc(S(=O)(=O)N2CCCCC2)ccc1NCCN1CCOCC1	-0.62	0.27	8	10	-0.00027	25	x
CCn1cc(C(=O)O)c(=O)c2cc(F)c(N3CCN(C(=S)NC(=O)c4ccccc4C)CC3)cc21	-0.33	-0.017	x	x	-0.21	x	x
N#C/C(=C\c1ccc(N2CCOCC2)o1)C(=O)NC1CCCCC1	1.9	x	x	x	-4.4	x	0.035*
O=[N+]([O-])c1ccc(N/N=C/c2cn(-c3ccccc3)nc2-c2ccccc2)cc1	x	x	7	0	x	-96	x
Cc1cc(NC(=O)CSCC(=O)N(c2cccc(Cl)c2)C(C(=O)NC2CCCCC2)c2ccc(O)c(O)c2)no1 (stereo not given)	1.7	-4.8*	-4	-10	0.12	-29	0.056*
O=C(Nc1nnc(-c2ccccc2F)s1)C1CCN(S(=O)(=O)c2ccc(Cl)cc2)CC1	0.12	x	6	-13	0.095	x	0.078
COc1ccc(S(=O)(=O)N2CCC[C@H]2C(=O)NC2=NCCS2)cc1	-0.08	x	-3	66*	0.22	-14	0.071
COc1ccc2c(c1)c(C(O)CN1CCC(Cc3ccccc3)CC1)c(C)n2C (stereo not given)	-1.7	x	21	23	0.032	2	0.058*
CC(=O)Nc1ccc(NC2=C(Cl)C(=O)c3ccccc3C2=O)cc1	u	0.74	4	17	0.25	43	x
O=C(NCCO)C1CCN(S(=O)(=O)c2ccc(F)cc2)CC1	-0.09	-6.9*	1	15	x	-50	0.073
COc1ccc(-c2c[n+](CC(=O)OC3CC(C)CCC3C(C)C)c3n2CCC3)cc1 (stereo not given)	-4.9	x	100*	12	-0.023	x	0.051*
C=CCN1C(=O)C(C)(C)N(C(C)=O)c2ccccc21	0.53	1.4	-2	-5	0.0091	11	x
N#CC1(c2ccc(NC(=O)c3ccccc3)cc2)CCCC1	0.23	2.3*	-3	-15	0.97	x	0.094
O=C(Nc1ccccc1)Nc1ncc([N+](=O)[O-])s1	0.17	-1.8	11	70*	-1.4	28	0.064*
CCCCOC(=O)CSC1=C(C#N)C(c2cccnc2)C(C(=O)OCC)=C(c2ccccc2)N1 (stereo not given)	-0.93	-3.4*	16	57	-1.4	x	0.067*
O=c1[nH]c(CN2CCc3ccccc3C2)nc2ccccc12	0.54	x	-5	-1	0.79	39	x
C#CCOCCOCCOCCNc1nc(N2CCN(C(=O)[C@H]([C@@H](C)CC)n3cc([C@@H](N)CC(C)C)nn3)CC2)nc(N2CCN(C(=O)[C@H](CCCCN)n3cc([C@@H](N)CC(C)C)nn3)CC2)n1	-0.56	x	-9	-14	-1	x	x
CC(C)CC(C(=O)OCC(=O)Nc1cccc(Cl)c1)N1C(=O)C2CC=CCC2C1=O (stereo not given)	-0.14	x	6	32	-3.2	x	x
Cn1c(NC(=O)C[n+]2cc(-c3ccc(Cl)cc3)n3c2CCC3)cc(=O)n(C)c1=O	0.37	-0.81	36	-17	-0.29	-56	x
SMILES	Ins promoter up	ROMK mod	L major viab	WT yeast gro inh	Cl transport mod	Insulin prom inh	ROMK hit retest
O=C(Nc1ccc(-c2ccc3nncn3n2)cc1)C1CCCC1	0.23	0.47	-5	-9	0.89	42	x
COc1ccc2c(c1)CC/C2=N\OC(=O)c1cccc(C)c1	-1.9	x	1	-5	-1.5	-35	x
Cc1ccc(N2C(=O)C(O)(C(F)(F)F)C3=C2CC(C)(C)CC3=O)cc1C (stereo not given)	1.2	x	-6	13	x	-3	x
Cc1nn(C)c(C(=O)N2CCN(C(=O)c3ccco3)CC2)c1Br	x	0.19	-5	-4	-0.39	-27	x
O=C(NCc1ccco1)C1CCN(S(=O)(=O)N2CCC3(CC2)OCCO3)CC1	u	0.76	-1	20	-0.62	-7	x
C[n+]1c2n(c3ccccc31)N=C(c1cc(C(C)(C)C)c(O)c(C(C)(C)C)c1)CS2	u	-5.5*	100*	76*	-3.4	11	0.039*
COc1cc(C)ccc1OCCOCCOc1ccc([N+](=O)[O-])cc1	0.43	-1.7*	-1	16	-1.3	-21	0.071
CCOC(=O)CSC1=C(C#N)C(c2ccccc2OCC)C(C#N)C(=O)N1 (stereo not given)	x	3.2*	-5	-1	-0.2	x	0.085
O=C1CCCc2c1nc(-c1ccccc1F)n2O	-0.02	x	x	x	-0.071	x	x
Cc1cccc(C(=O)N[C@H](C(=O)Nc2cc(S(=O)(=O)N3CCCCC3)ccc2C)C(C)C)c1	0.56	x	-1	-4	0.54	x	x
Cc1nn(-c2ccccc2)c(Cl)c1/C=N/O	-0.53	-1.1	-8	0	0.38	7	x
Fc1cc(Br)ccc1NC(=S)Nc1ccccc1	0.55	x	9	7	0.78	x	x
Cc1ccc(-c2csc3nc(C)n(N)c(=O)c23)o1	-0.81	0.044	-4	-5	-0.033	-5	x
COc1ccc(-c2cc(-c3cccs3)c(C#N)c(SCC(=O)NCc3ccccc3)n2)cc1	-0.69	x	2	5	0.19	14	x
COc1ccc(C(=O)NCCSCc2ccc(C)cc2)cc1	-0.17	x	0	15	x	-17	x
CS(=O)c1ccccc1COC(=O)Nc1cccc(Cl)c1 (stereo not given)	-0.85	-0.37	-3	-3	0.26	x	x
Cc1cc(N2CCN(C(=O)c3ccco3)CC2)n2ncnc2n1	-0.02	x	-2	-14	0.014	60	x
N#Cc1cccc(NC(=O)Cn2c3[n+](c4ccc(C(F)(F)F)cc42)CCCCC3)c1	0.09	-1.2	3	-5	0.36	x	x
COc1ccc(-c2nnnn2-c2ccc(F)cc2F)cc1	x	-3.3*	3	-3	-0.26	5	u
CN(C)c1cc(O)c(C(=S)Nc2ccccc2)c(N(C)C)c1	x	-3.3*	6	3	x	-93	0.063*
Cc1cccc(N2C(N)=C(C#N)C(C#N)(C#N)C2c2ccccc2)c1 (stereo not given)	0.14	x	9	-5	-1.7	x	0.056*
CCn1c(O)c(/C=N/N=C2CCCCC2)c2cc(C3=NNC(=O)CC3)ccc21	-0.48	x	x	x	-1.2	x	0.067*
